Source: PubChem BioAssay (Tox21)
Inconclusive results are not listed. Active and inactive are the calls of the source. Unless noted, calls follow the shape of the dose curve; as a rule, active = well fitted curve in the direction sought with a large enough effect in the repeat runs; inconclusive = weak or mixed curves; inactive = no such curve, though single readings can be large; an effect the other way counts as inactive or inconclusive.

Assays:
[1] = target: Nuclear receptor subfamily 1 group I member 3 (Homo sapiens) (UniProt Q14994); assay: qHTS assay to identify small molecule agonists of the constitutive androstane receptor (CAR) signaling pathway (AID 1224839); also: nearly all actives have a fitted effect of over 15% in size
Procedure, shortened: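 A 15-concentration quantitative screen uses HepG2 cells co-transfected stably with human CAR and CYP2B6-2.2kb reporter. Treatment lasts 24 h with 0.75 uM PK11195 final present; ONE-Glo luminescence is the signal.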

[2] = qHTS assay to identify small molecule antagonists of the estrogen related receptor signaling pathway with the pleiotropic PPARgamma coactivator (PGC) from Tox21 10K library - cell viability counter screen (AID 1224840; active = well fitted cell-killing curve with a large enough effect in the repeat runs, not every such curve was filed as active; also: nearly all actives have a fitted effect of over 40% in size)
Procedure, shortened: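 Cell viability is measured by CellTiter-Fluor fluorescence in PGC/ERR cells that receive compounds after a 6-hour attachment period and are then incubated 17.5 hours at 37 C.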

[3] = target: Thyrotropin receptor (Homo sapiens) (UniProt P16473); assay: qHTS assay to identify small molecule agonists of the thyroid stimulating hormone receptor (TSHR) signaling pathway (AID 1224843; calls by dose curve; also: nearly all actives have a fitted effect of over 45% in size)
Procedure, shortened: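 A cell-based cAMP HTRF format was run in TSHR-transfected HEK293 cells, 800 per well. Treatment: 30 min, room temperature. Detection: 1 h with labelled cAMP and anti-cAMP cryptate. Concentration-response over 15 points, three replicates.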

[4] = qHTS assay to identify small molecule agonists of H2AX - cell viability counter screen (AID 1224847; calls by dose curve; also: top concentration of the series differs between compounds; nearly all actives have a fitted effect of over 30% in size)
Procedure, shortened: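 We seed wild-type CHO-K1 cells overnight, treat them for 3 hr at 37C with compounds in 15-concentration series, and quantify remaining viability by CellTiter-Glo luminescence.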

[5] = qHTS RealTime-Glo MT Cell Viability Assay in HEK293 cells - 32 hour (AID 1224868); also: top concentration of the series differs between compounds; nearly all actives have a fitted effect of over 50% in size
Procedure, shortened: (§1)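 Tox21 10K qHTS, HEK293, 600 cells/well, RealTime-Glo reagent co-dispensed with cells; 5 h preincubation, compound by pintool, 37 C, luminescence at 0–40 h.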

[6] = A CellTox Green Cytotoxicity Assay to monitor cytotoxicity in HEK293 cells - 0 hour (AID 1224869); also: nearly all actives have a fitted effect of over 50% in size
Procedure, shortened: (§2)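 Dead-cell fluorescence measured kinetically: asymmetric cyanine dye, HEK293, 600 cells/well, 5 h settle, 23 nL cpd/DMSO, 37 C, reads 0–40 h every 8 h.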

[7] = qHTS RealTime-Glo MT Cell Viability Assay in HepG2 cells - 40 hour (AID 1224870); also: nearly all actives have a fitted effect of over 50% in size
Procedure, shortened: (§3)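 Real-time viability: cells seeded at 600 per well together with NanoLuc and cell-permeant prosubstrate, compounds added after 5 h incubation. Luminescence tracked at 0, 8, 16, 24, 32 and 40 h of exposure.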

[8] = A CellTox Green Cytotoxicity Assay to monitor cytotoxicity in HEK293 cells - 40 hour (AID 1224871); also: nearly all actives have a fitted effect of over 45% in size
Procedure, shortened: as §2

[9] = qHTS RealTime-Glo MT Cell Viability Assay in HEK293 cells - 16 hour (AID 1224872); also: top concentration of the series differs between compounds; nearly all actives have a fitted effect of over 50% in size
Procedure, shortened: as §1

[10] = qHTS RealTime-Glo MT Cell Viability Assay in HepG2 cells - 8 hour (AID 1224873); also: nearly all actives have a fitted effect of over 55% in size
Procedure, shortened: as §3

[11] = qHTS RealTime-Glo MT Cell Viability Assay in HEK293 cells - 40 hour (AID 1224874); details: RealTime-Glo luminescence; max response: hits give low values; also: nearly all actives have a fitted effect of over 50% in size
Procedure, shortened: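 600 HEK293 cells per well, dispensed already mixed with RealTime-Glo MT reagents. Compound dosing came 5 h later. The same wells were read for luminescence at 0, 8, 16, 24, 32 and 40 h of exposure at 37 C.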

[12] = A CellTox Green Cytotoxicity Assay to monitor cytotoxicity in HEK293 cells - 24 hour (AID 1224875); also: nearly all actives have a fitted effect of over 45% in size
Procedure, shortened: as §2

[13] = qHTS assay to identify small molecule agonists of H2AX (AID 1224845; active = well fitted activation curve with a large enough effect in the signal ratio in the repeat runs, not every such curve was filed as active; the % refers to the signal ratio)
Procedure, shortened: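 Phospho-H2AX Ser139 measured by HTRF (ex 320 nm; em 665 and 620 nm) after 24 hr antibody incubation. Compounds, 15 concentrations, 0.76% DMSO, were applied to CHO-K1 cells for 3hr at 37C before lysis.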

[14] = qHTS assay to identify small molecule agonists of the hypoxia (HIF-1) signaling pathway (AID 1224846; active = well fitted activation curve with a large enough effect in the signal ratio in the repeat runs, not every such curve was filed as active; the % refers to the signal ratio)
Procedure, shortened: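 Agonist mode reporter screen. ME-180 cells stably expressing bla under HRE control received test compounds in DMSO for 17 hrs (37C, 5% CO2), and beta-lactamase activity was then detected with the CCF4-AM FRET substrate.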

[15] = qHTS RealTime-Glo MT Cell Viability Assay in HepG2 cells - 24 hour (AID 1224867); also: nearly all actives have a fitted effect of over 50% in size
Procedure, shortened: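 Cells + NanoLuc/prosubstrate dispensed (600 cells/well) → 5 h at 37 C/5% CO2 → compounds in DMSO transferred → 40 h incubation at 37 C, luminescence read at 0, 8, 16, 24, 32, 40 h.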

[16] = qHTS assay to identify small molecule agonists of the hypoxia (HIF-1) signaling pathway - cell viability counter screen (AID 1224844; calls by dose curve; also: nearly all actives have a fitted effect of over 50% in size)
Procedure, shortened: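 Viability counter screen: HRE-bla ME-180 cells plated 5 hrs before compound addition, treated 17 hrs at 37C and 5% CO2, then CellTiter-Glo added after the FRET reporter read; luminescence after 30 min.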

[17] = qHTS assay to identify small molecule antagonists of the estrogen related receptor (ERR) signaling pathway from Tox21 library (AID 1224848); also: nearly all actives have a fitted effect of over 50% in size
Procedure, shortened: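 ERR cell line, 2,000 cells/well. 6 h settle, then compound (DMSO) added; 18 h at 37 C; ONE-Glo luminescence after 30 min RT.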

[18] = qHTS assay to identify small molecule agonists of the estrogen related receptor (ERR) signaling pathway from Tox21 library (AID 1224849; calls by dose curve; also: nearly all actives have a fitted effect of over 15% in size); details: ERR reporter cell line, ONE-Glo luciferase, 18 h; at 92.4 µM (top of the series) unless noted
Procedure, shortened: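 Quantitative HTS in agonist format: NTP ERR cell line, compounds transferred in DMSO after 6 h plating, 18 h incubation at 37 C, ONE-Glo luminescence endpoint.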

[19] = qHTS assay to identify small molecule agonists of the estrogen related receptor signaling pathway with the pleiotropic PPARgamma coactivator (PGC) from Tox21 10K library (AID 1224842); also: nearly all actives have a fitted effect of over 15% in size
Procedure, shortened: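 Luminescence from One-Glo (30 min, room temperature) measured after PGC/ERR cells had 18 h at 37 C with pinned compound (23 nL in DMSO). Cells had been seeded at 2,000 per well and pre-incubated 6 h.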
% is scaled to controls: 0 for no effect and ±100 for the full control effect.

Sequence of Nuclear receptor subfamily 1 group I member 3 (Homo sapiens) (Q14994 whole entry, looked up): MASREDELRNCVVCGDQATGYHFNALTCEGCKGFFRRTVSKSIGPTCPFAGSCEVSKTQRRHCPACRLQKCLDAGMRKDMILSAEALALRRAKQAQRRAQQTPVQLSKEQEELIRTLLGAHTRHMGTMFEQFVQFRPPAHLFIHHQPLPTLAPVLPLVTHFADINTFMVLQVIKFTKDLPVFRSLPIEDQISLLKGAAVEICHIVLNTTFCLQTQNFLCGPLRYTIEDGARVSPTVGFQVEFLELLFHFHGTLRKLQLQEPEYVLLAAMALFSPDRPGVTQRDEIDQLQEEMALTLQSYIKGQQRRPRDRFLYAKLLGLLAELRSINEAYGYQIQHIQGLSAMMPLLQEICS
Sequence of Thyrotropin receptor (Homo sapiens) (P16473 whole entry, looked up): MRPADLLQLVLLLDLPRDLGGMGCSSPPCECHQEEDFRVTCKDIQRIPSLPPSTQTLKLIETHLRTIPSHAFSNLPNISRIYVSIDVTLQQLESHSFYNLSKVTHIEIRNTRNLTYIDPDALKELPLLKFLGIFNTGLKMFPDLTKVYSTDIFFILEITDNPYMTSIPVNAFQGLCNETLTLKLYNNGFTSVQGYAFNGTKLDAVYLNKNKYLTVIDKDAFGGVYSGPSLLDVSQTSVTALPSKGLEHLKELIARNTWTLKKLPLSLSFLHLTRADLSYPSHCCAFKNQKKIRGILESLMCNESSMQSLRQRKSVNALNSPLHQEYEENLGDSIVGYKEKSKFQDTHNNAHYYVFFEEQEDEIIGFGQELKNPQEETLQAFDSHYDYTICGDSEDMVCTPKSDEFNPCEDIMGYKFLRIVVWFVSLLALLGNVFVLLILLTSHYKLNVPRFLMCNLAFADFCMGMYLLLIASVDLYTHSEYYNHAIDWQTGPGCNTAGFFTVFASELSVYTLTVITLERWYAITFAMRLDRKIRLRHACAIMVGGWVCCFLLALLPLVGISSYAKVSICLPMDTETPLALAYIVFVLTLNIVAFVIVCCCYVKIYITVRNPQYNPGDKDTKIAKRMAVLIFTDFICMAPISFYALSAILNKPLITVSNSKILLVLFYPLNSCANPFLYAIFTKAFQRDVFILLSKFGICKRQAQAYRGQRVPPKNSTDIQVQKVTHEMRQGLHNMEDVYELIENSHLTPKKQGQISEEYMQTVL

CC(C)OC(=O)OCOP(=O)(CO[C@H](C)Cn1cnc2c(N)ncnc21)OCOC(=O)OC(C)C
inactive: Potency [1] | outcome [2] | outcome [3] | outcome [4] | Potency [5] | Potency [6] | outcome [7] | Potency [8] | Potency [9] | outcome [10] | max response [11] 2.48% | Potency [12]

CO/N=C(/C(=O)N[C@@H]1C(=O)N2C(C(=O)[O-])=C(C[n+]3ccn4ncccc43)CS[C@H]12)c1nsc(N)n1
inactive: Potency [1] | outcome [2] | outcome [3] | outcome [13] | outcome [14] | outcome [15] | Potency [5] | outcome [7] | Potency [8] | Potency [9] | outcome [10] | max response [11] 6.83% | Potency [12]

COc1ccc2c(c1)c1c3n2CCN(C)C3=NCC1
inactive: Potency [1] | outcome [2] | outcome [3] | outcome [13] | outcome [14] | outcome [15] | Potency [5] | outcome [7] | Potency [8] | Potency [9] | outcome [10] | max response [11] 17.6% | Potency [12]

CCCCCCCCCCCCCCCCCC#N
inactive: Potency [1] | outcome [2] | outcome [3] | outcome [13] | outcome [14] | outcome [4] | outcome [15] | Potency [5] | outcome [7] | Potency [8] | Potency [9] | outcome [10] | max response [11] -5.42% | Potency [12]

[O-][n+]1cccc(/C(Cl)=N/OC[C@@H](O)CN2CCCCC2)c1
inactive: Potency [1] | outcome [2] | outcome [16] | outcome [13] | outcome [14] | outcome [4] | Potency [5] | Potency [6] | outcome [7] | Potency [8] | Potency [9] | outcome [10] | max response [11] 2.14% | Potency [12]

CC1(C)Oc2ccc(C#N)cc2[C@@H](N2CCCC2=O)[C@@H]1O
inactive: Potency [1] | outcome [2] | outcome [3] | outcome [13] | outcome [4] | outcome [15] | Potency [5] | Potency [6] | outcome [7] | Potency [8] | Potency [9] | outcome [10] | max response [11] 2.51% | Potency [12]

Fc1ccccc1
inactive: Potency [1] | outcome [2] | outcome [3] | outcome [14] | outcome [4] | Potency [17] | activity change, positive = activation [18] 8.1% | outcome [15] | Potency [5] | Potency [6] | outcome [7] | Potency [8] | Potency [9] | outcome [10] | max response [11] 13.3% | Potency [12]

CC(C)(CO)C(O)C(=O)NCCCO (configuration not stated)
inactive: outcome [2] | outcome [19] | outcome [3] | outcome [16] | outcome [13] | Potency [17] | activity change, positive = activation [18] 0.356% | outcome [15] | Potency [5] | Potency [6] | outcome [7] | Potency [8] | Potency [9] | outcome [10] | max response [11] 2.36% | Potency [12]
